Inconclusive results are not listed. Active and inactive are the calls of the source. Unless noted, the call rests on the fitted dose curve; in most records, active means well fitted curve in the direction sought with a large enough effect; inconclusive means small, poorly fitted or top-dose-only effect, or another doubt; inactive means no such curve, though single readings can be large; an effect the other way counts as inactive or inconclusive.
How the values were obtained:
[1] = qHTS for Inhibitors of Cell Surface uPA Generation: Validation Assay (AID 493164);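 further: RAW 264.7 macrophage cells exposed to compound for 18 h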
Method in brief: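 Compounds are titrated over seven points (2.45 nM–38.3 uM final) onto pre-plated RAW 264.7 cells and incubated for 18 h. Retained intracellular ATP, measured with ATP-Lite, indicates blocked lethal factor entry.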

[2] = target: Phosphoglycerate kinase, glycosomal (Trypanosoma brucei brucei) (UniProt P07378); test: qHTS Validation Assay to Find Inhibitors of Phosphoglycerate Kinase (AID 504547)
Sequence of Phosphoglycerate kinase, glycosomal (Trypanosoma brucei brucei) (P07378 whole entry, looked up): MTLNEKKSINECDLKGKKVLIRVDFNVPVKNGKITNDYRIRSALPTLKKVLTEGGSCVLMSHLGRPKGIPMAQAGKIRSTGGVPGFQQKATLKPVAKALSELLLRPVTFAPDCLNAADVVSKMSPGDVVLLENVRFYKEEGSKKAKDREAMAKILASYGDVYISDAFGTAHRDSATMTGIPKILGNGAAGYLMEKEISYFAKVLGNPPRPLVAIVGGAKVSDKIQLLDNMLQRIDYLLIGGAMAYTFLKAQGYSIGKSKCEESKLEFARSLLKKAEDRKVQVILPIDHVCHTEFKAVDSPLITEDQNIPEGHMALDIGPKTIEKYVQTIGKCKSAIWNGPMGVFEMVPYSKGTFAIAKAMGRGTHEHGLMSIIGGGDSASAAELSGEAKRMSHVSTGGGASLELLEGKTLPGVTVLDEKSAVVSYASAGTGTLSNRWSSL
Method in brief: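 In TEA buffer (100mM, pH 7.6) containing 5mM MgCl2 and 0.01% Tween-20, the GAPDH-coupled PGK reaction proceeded for 60 minutes at room temperature before a single luminescence reading using Kinase-Glo Plus.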

[3] = target: phosphoglycerate mutase (Leishmania major) (UniProt Q4Q090); test: qHTS Validation Assay to Find Inhibitors of Phosphoglycerate Mutase (AID 504548); conditions: Potency: inhibition qHTS; further: potency means the concentration at half of the fitted maximal effect
Sequence of phosphoglycerate mutase (Leishmania major) (Q4Q090 1-553): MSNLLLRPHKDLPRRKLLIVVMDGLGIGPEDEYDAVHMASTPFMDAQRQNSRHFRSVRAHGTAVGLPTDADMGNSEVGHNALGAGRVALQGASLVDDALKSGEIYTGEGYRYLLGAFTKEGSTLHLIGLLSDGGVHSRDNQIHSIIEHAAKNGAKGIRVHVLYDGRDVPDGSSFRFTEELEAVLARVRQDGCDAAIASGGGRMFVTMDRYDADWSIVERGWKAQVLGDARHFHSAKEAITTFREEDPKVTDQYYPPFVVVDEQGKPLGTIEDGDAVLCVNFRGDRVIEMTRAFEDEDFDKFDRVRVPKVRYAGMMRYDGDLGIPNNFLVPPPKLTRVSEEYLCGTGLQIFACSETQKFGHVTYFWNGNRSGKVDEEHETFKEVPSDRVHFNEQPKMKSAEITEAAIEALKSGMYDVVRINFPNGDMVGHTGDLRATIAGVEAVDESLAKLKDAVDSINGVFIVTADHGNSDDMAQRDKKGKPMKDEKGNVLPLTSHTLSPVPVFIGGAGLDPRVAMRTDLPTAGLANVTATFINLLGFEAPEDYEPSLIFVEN
Method in brief: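 L. major PGAM (1.25nM final) was added to substrate buffer and pinned compound, incubated 45 minutes at room temperature, then Kinase-GloPlus added; luminescence read after 10 minutes. Buffer: 100 mM TEA pH 7.6, 5 mM MgCl2, 0.01% Tween-20.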

[4] = target: Ubiquitin carboxyl-terminal hydrolase 1 (Homo sapiens) (UniProt O94782); test: Inhibitors of USP1/UAF1: Pilot qHTS (AID 504865); further: nearly all actives have a fitted effect of over 35% in size; further: potency means the concentration at half of the fitted maximal effect
Sequence of Ubiquitin carboxyl-terminal hydrolase 1 (Homo sapiens) (O94782 whole entry, looked up): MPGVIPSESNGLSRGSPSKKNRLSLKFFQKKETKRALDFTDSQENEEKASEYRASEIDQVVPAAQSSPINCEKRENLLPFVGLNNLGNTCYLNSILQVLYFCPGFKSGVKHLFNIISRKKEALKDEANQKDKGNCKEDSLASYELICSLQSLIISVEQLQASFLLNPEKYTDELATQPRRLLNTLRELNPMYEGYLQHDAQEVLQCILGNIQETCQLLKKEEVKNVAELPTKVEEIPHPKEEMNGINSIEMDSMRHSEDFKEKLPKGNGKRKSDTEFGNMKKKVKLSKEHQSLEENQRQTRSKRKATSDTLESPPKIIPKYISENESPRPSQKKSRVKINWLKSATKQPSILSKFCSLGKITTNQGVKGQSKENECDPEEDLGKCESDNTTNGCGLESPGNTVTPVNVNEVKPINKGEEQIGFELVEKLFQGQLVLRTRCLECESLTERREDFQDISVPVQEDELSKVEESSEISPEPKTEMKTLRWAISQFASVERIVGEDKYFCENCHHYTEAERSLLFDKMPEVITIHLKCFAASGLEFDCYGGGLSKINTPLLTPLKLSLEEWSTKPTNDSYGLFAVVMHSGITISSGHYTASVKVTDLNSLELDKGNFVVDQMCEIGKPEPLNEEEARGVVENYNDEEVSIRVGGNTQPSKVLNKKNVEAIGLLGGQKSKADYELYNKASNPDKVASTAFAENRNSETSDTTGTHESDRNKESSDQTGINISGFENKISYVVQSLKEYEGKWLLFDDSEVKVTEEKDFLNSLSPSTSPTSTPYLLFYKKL
Method in brief: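 USP1/UAF1 complex (1nM) preincubated with compound 15 min at room temperature, then Ub-Rho substrate (150nM final) added. Fluorescence read kinetically at 480/540 nm, 6 reads every 60 seconds. Buffer: 50mM HEPES pH 7.8, 0.5mM EDTA, 0.1 mg/ml BSA, 1mM TCEP, 0.01% Tween-20.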

[5] = qHTS for Inhibitors of ATXN expression: Validation of Cytotoxic Assay (AID 588349); further: potency means the concentration at half of the fitted maximal effect
Method in brief: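 Toxicity of test compounds toward HEK293 cells is scored from cellular ATP content measured by CellTiter Glo. Cells receive titrated doses and incubate 72 hr at 37 degrees C beforehand.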

[6] = qHTS for Inhibitors of ATXN expression: Validation (AID 588378); further: nearly all actives have a fitted effect of over 75% in size; further: potency means the concentration at half of the fitted maximal effect
Method in brief: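 Luminescence from an ATXN2-FFLuc reporter in HEK293 cells served as read-out after 24 h compound treatment at 37 degrees C; CellTiter-Fluor fluorescence was recorded first to assess viability.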

[7] = target: Galactokinase (Homo sapiens) (UniProt P51570); test: qHTS Validation Assay for Inhibitors of Human Galactokinase (GALK) (AID 493189)
Sequence of Galactokinase (Homo sapiens) (P51570 whole entry, looked up): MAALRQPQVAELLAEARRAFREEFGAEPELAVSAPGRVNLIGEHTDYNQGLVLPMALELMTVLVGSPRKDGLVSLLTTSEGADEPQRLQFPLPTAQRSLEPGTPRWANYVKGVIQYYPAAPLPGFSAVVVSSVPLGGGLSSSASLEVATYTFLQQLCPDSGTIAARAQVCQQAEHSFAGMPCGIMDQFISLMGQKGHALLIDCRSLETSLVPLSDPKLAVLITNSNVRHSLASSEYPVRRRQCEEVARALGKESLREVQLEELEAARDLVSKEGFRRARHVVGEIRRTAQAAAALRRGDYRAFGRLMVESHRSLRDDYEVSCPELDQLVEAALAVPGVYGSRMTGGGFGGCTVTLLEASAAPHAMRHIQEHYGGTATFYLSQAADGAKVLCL
Method in brief: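 GALK (5 nM) with 35 uM ATP and 100 uM galactose in HEPES pH8.0, MgCl2, NaCl, DTT, BSA; 1 h at room temperature. Residual ATP read by Kinase-Glo Plus luminescence after 10 min.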

[8] = target: Peptidyl-prolyl cis-trans isomerase NIMA-interacting 1 (Homo sapiens) (UniProt Q13526); test: qHTS Validation Assay to Find Inhibitors of Pin1 (AID 504536; active means well fitted inhibition curve with a large enough effect in the polarisation, with a control signal flat, not every such curve was filed as active; the % refers to the polarisation; further: potency means the concentration at half of the fitted maximal effect)
Sequence of Peptidyl-prolyl cis-trans isomerase NIMA-interacting 1 (Homo sapiens) (Q13526 whole entry, looked up): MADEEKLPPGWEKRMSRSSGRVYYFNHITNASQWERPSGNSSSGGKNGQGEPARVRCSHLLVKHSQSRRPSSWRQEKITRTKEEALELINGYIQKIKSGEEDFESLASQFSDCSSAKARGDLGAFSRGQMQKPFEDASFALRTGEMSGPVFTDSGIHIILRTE
Method in brief: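 Fluorescence polarization competition: compounds (titration) displace HiFluor-488-labeled Pin1-1b peptide from Pin1 (0.3 uM final) in pH 7.5 HEPES buffer with DTT, 10 min at room temperature; %Activity normalized to no-enzyme wells, curves fitted.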

[9] = Validation screen for small molecules that induce DNA re-replication in SW480 colon adenocarcinoma cells (AID 504364); further: potency means the concentration at half of the fitted maximal effect
Method in brief: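 Hoechst-stained SW480 nuclei, imaged at 405 nm excitation after 48 hr compound exposure, were counted for elevated DNA content as the re-replication signal.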

Measured: Potency

C[C@H]1CC2C3CCC4=CC(=O)C=C[C@]4(C)[C@@]3(Cl)[C@@H](O)C[C@]2(C)[C@@]1(O)C(=O)CO (stereo partly drawn)
not listed: [7] | [8] | [9]
inactive: all other assays above

N#CC(=C(\N)Sc1ccccc1N)/C(C#N)=C(/N)Sc1ccccc1N
not listed: [6] | [8] | [9]
inactive: all other assays above

CC(O)C(O)[C@H]1CNc2nc(N)[nH]c(=O)c2N1 (stereo partly drawn)
not listed: [7] | [9]
inactive: all other assays above

CCCn1c(=O)c(C)cn2nc(N)nc12
not listed: [7] | [9]
inactive: all other assays above

CN(CC[C@@H](Oc1ccc(C(F)(F)F)cc1)c1ccccc1)CC(=O)O
not listed: [7] | [9]
inactive: all other assays above

CN(C)S(=O)(=O)c1ccc2c(c1)/C(=C/c1cc3c([nH]1)CCCC3)C(=O)N2
inactive: [1] | [2] | [3] | [6]
active: [4] 25.1 µM

NC(=O)CC[C@H](N)C(=O)O
not listed: [1]
inactive: all other assays above

CCn1c(=O)[nH]c2cc(Cl)c(Cl)cc21
not listed: [1] | [8] | [9]
inactive: all other assays above

COc1cc([C@@H]2c3cc4c(cc3[C@H](O)C3COC(=O)[C@@H]32)OCO4)cc(OC)c1OC (stereo partly drawn)
inactive: [1] | [7] | [3] | [6]

C=C1C[C@@]23CC[C@H]4[C@@](C)(CCC[C@@]4(C)C(=O)OC4OC(CO)C(O)C(O)C4O)[C@@H]2CC[C@]1(OC1OC(CO)C(O)C(O)C1OC1OC(CO)C(O)C(O)C1O)C3 (stereo partly drawn)
not listed: [7] | [8] | [9]
inactive: all other assays above

CCN(c1nc(N)c(C(=O)N=C(N)N)nc1Cl)C(C)C
not listed: [1]
inactive: all other assays above

O=c1[nH]c2cc(Cl)ccc2c(O)c1-c1ccc(Oc2ccccc2)cc1
not listed: [7]
inactive: all other assays above

Nc1ncnc2c1c(-c1ccc(Oc3ccccc3)cc1)cn2C1CCCC1
inactive: [7] | [8] | [2] | [3] | [4]

CC[n+]1c(/C=C/C=C2/N(C)c3ccccc3C2(C)C)sc2ccccc21
active: [3] 19 µM | [4] 31.6 µM | [5] 3.16 µM | [6] 0.891 µM
inactive: [1]

NC(=O)c1ccccc1
not listed: [1] | [5] | [9]
inactive: all other assays above

O=c1cc(-c2ccccc2F)[nH]c2cc3c(cc12)OCO3
inactive: [1] | [8] | [3] | [4] | [6]

C=CCNc1ncnc2ccc(Br)cc12
not listed: [1] | [7] | [9]
inactive: all other assays above

COc1ccc(-c2cc3ncc(C)n3c(Nc3ncccc3C(N)=O)n2)cc1OC
inactive: [1] | [8] | [2] | [3] | [4]

CCCCCCCCCCCCCCC[C@H](O)[C@H](N)CO
active: [4] 79.4 µM
not listed: [1]
inactive: all other assays above

Brc1c(Br)c(Br)c2[nH]cnc2c1Br
inactive: [1] | [8] | [2] | [4] | [5]

N#Cc1cc([N+](=O)[O-])c2sc(C(N)=O)[n+]([O-])c2c1
inactive: [8] | [3] | [5] | [6]

O=c1[nH]c(=S)[nH]c(-c2ccccc2)c1Cc1c(O)ccc2ccccc12
inactive: [8] | [2] | [3] | [5] | [6]

O=C1C2C=CC=CC2=NC(=S)N1CCN1CCC(=C(c2ccc(F)cc2)c2ccc(F)cc2)CC1 (stereo not drawn)
not listed: [5] | [7] | [9]
inactive: all other assays above

Clc1nccc2c1ccc1ccccc12
not listed: [1] | [2]
inactive: all other assays above

COc1cc(/C=C(\C#N)C(=O)Nc2nnc(C(F)(F)F)s2)ccc1OCc1ccc(C(F)(F)F)cc1C(F)(F)F
inactive: [1] | [3] | [5]
active: [8] 23.9 µM | [4] 50.1 µM

CC[C@H](NC(=O)c1c(C)c(-c2ccccc2)nc2ccccc12)c1ccccc1
inactive: [7] | [2] | [3] | [4] | [5]

O=C(O)Cc1c[nH]c2ccc(O)cc12
not listed: [5] | [7]
inactive: all other assays above

N#C/C(=C\c1ccc(O)c(O)c1)C(=O)NCCCNC(=O)/C(C#N)=C/c1ccc(O)c(O)c1
inactive: [1] | [7] | [3] | [6]

CN(C)CCCc1cc(C(=O)Nc2ccc(-c3ccncc3)cc2)ccc1O
not listed: [7] | [9]
inactive: all other assays above

CCCCCCCC/C=C\CCCCCCCC(=O)NCCc1ccc(O)c(O)c1
inactive: [7] | [2] | [3]
active: [5] 31.6 µM | [6] 20 µM

CCC1(O)CC2CN(CCc3c([nH]c4ccccc34)[C@@](C(=O)OC)(c3cc4c(cc3OC)N(C)C3[C@]45CCN4CC=C[C@@](CC)([C@@H](OC(C)=O)[C@]3(O)C(=O)OC)[C@H]45)C2)C1 (stereo partly drawn)
inactive: [1] | [8] | [2] | [3] | [4]
active: [9] 0.0206 µM

CNCCc1cnc(CCC(c2ccccc2)c2ccccc2)[nH]1
inactive: [1] | [8] | [2] | [3] | [4]

C=C1C(=O)O[C@@H]2[C@H]3O[C@]3(C)CCC=C(C)CC[C@@H]12
not listed: [1] | [5] | [6]
inactive: all other assays above

O=c1[nH]c2ccccc2c2ccccc12
not listed: [7] | [9]
inactive: all other assays above

c1ccc(C(NCCNC(c2ccccc2)c2ccccc2)c2ccccc2)cc1
inactive: [2] | [3]

CCCCCCCCCCC(C)(C)C(=O)Nc1c(OC)cc(OC)cc1OC
active: [4] 44.7 µM
inactive: [1] | [8] | [2] | [3] | [6]

NCCC1CCCC(CCN)N1 (stereo not drawn)
not listed: [1]
inactive: all other assays above
